Measurements as given in PubChem BioAssay AID1251 (SRMLSC, 2008).
The whole screen tested about 200,000 compounds, of which about 720 (0.36%) were called active. Rule as the data show it: active = inhibition above about 30%; inactive = the rest, inconclusive results apart. The entries come from a sample that favours actives as a whole.

Experiment: antivirals against arbovirus infection, primary screen, cell-based, full library, 10K replicate subset (AID 1251)
[1] = arbovirus infection cell-based antiviral screen, at 10 µM, stronger effect = higher value
[2] = arbovirus infection cell-based antiviral screen; at 10 µM; stronger effect = higher value
[3] = arbovirus infection cell-based antiviral screen; measured here: 10K subset replicate screen; at 10 µM; stronger effect = higher value

## NC(=O)COc1ccc(NC(=O)c2ccccc2-c2ccccc2)cc1
[1]
  inhibition: -1.27% (inactive)

## CCn1c(SCC(=O)Nc2ccccc2F)nc2c(c1=O)SC(C)C2 (stereo unspecified)
[1]
  inhibition: 13.7% (inactive)

## CC1Cc2nc(SCC(=O)Nc3ccccc3F)n(C)c(=O)c2S1 (stereo unspecified)
[1]
  inhibition: 6.16% (inactive)

## COCCn1c(SCC(=O)Nc2cc(Cl)ccc2OC)nc2c(c1=O)SC(C)C2 (stereo unspecified)
[2]
  inhibition: 31.7% (active)
[3]
  inhibition: 23%

## COc1ccc(C)cc1NC(=O)CSc1ccc(Cl)cc1
[1]
  inhibition: 3.07% (inactive)

## O=C(CSc1ccccc1)Nc1cc(Cl)ccc1Oc1ccccc1
[1]
  inhibition: 31.3% (active)

## CC(=O)Nc1ccc(SCC(=O)Nc2ccccc2Oc2ccccc2)cc1
[1]
  inhibition: -11.3% (inactive)

## C=Cn1c(C(=O)O)ccc1-c1ccc(OC)cc1
[1]
  inhibition: -6.55% (inactive)

## CCn1c(-c2cccnc2Cl)nc2cc(C)c(C)cc21
[1]
  inhibition: 9.84% (inactive)

## CCn1cnc2scc(-c3ccc(C)c(C)c3)c2c1=O
[1]
  inhibition: -10.7% (inactive)

## COc1ccc(-c2csc3ncnc(Oc4ccc5c(C)cc(=O)oc5c4)c23)cc1
[1]
  inhibition: -19% (inactive)

## Cc1cc(F)ccc1S(=O)(=O)Nc1ncnc2scc(-c3ccc(F)cc3)c12
[1]
  inhibition: 34.8% (active)

## Cc1cccc(C)c1NC(=O)Nc1ccccc1-n1ccnc1
[1]
  inhibition: 0% (inactive)

## CCN(/N=C/c1ccc(N(C)C)cc1)c1nc2ccccc2[nH]1
[1]
  inhibition: -9.69% (inactive)

## CCNC(=S)NNC(=O)C1CCN(Cc2ccccc2)CC1
[1]
  inhibition: 0.25% (inactive)

## CCN(CCO)C(=S)Nc1cc(C(=O)OC)ccc1C(=O)OC
[1]
  inhibition: -0.56% (inactive)

## CC(=O)Nc1ccc(Sc2ccccc2C(=O)N2CCCC2)cn1
[1]
  inhibition: 12.2% (inactive)

## CN(C)c1nc(-c2cccnc2)nc(-c2ccc(Cl)cc2)c1C#N
[1]
  inhibition: -9.56% (inactive)

## O=C(CCN1CCN(C/C=C/c2ccccc2)CC1)Nc1cccc(F)c1
[1]
  inhibition: -4.37% (inactive)

## CC/C(=N\NC(=S)NC(C)C)c1ccc(OC(F)F)cc1
[1]
  inhibition: 1.93% (inactive)

## CC(=O)NC(CC(=O)O)c1ccc(F)cc1 (stereo unspecified)
[1]
  inhibition: 4.26% (inactive)

## CC(Nc1nc(N2CCCC2)nc2ccccc12)c1ccccc1 (stereo unspecified)
[1]
  inhibition: -47.5% (inactive)

## Cc1ccc(C(CC(=O)O)Nc2nc(N3CCCCC3)nc(N3CCCCC3)n2)cc1 (stereo unspecified)
[1]
  inhibition: 31.3% (active)

## O=[N+]([O-])c1ccc2oc(-c3cccc(O)c3)nc2c1
[1]
  inhibition: 0.35% (inactive)

## COc1ccc(Nc2nc(NCc3ccco3)nc(N/N=C/c3ccccc3Cl)n2)cc1
[1]
  inhibition: -9.8% (inactive)

## CC1CCCC(NC(=O)c2cccc(N3CCCC3=O)c2)C1C (stereo unspecified)
[1]
  inhibition: 15.1% (inactive)

## O=C(Nc1ccc(-c2ccc3nncn3n2)cc1)C1CCCCC1
[1]
  inhibition: 2.96% (inactive)

## CC(CC(=O)O)C(=O)c1ccc(Cl)c([N+](=O)[O-])c1 (stereo unspecified)
[1]
  inhibition: 5.76% (inactive)

## CCO[C@@H]1OC(C(=O)N2CCOCC2)=C[C@H](C)[C@H]1CCCO
[1]
  inhibition: 1.57% (inactive)

## COc1ccc(C(=O)OCC(=O)NC(=O)CCSc2ccccc2)cc1
[1]
  inhibition: -0.73% (inactive)

## Cc1ccccc1Nc1scc(-c2ccc(Br)cc2)[n+]1-c1ccccc1C
[1]
  inhibition: 15.8% (inactive)

## O=C(CC1C(=O)NCCN1Cc1ccc(-c2ccccc2)cc1)NCC1CCOCC1 (stereo unspecified)
[1]
  inhibition: 1.09% (inactive)

## Cc1ccc(CNC(=O)Cn2c(=O)c3sccc3n(Cc3cccc([N+](=O)[O-])c3)c2=O)cc1
[1]
  inhibition: -23.2% (inactive)

## C/C(=N\NC(=O)c1ccc(NS(=O)(=O)c2cccs2)cc1)c1ccc2ccccc2c1
[1]
  inhibition: -27.7% (inactive)

## O=c1[nH]c(SCc2ccccc2)nnc1-c1ccccc1
[1]
  inhibition: 33.1% (active)

## Cc1ccccc1CSc1nnc(-c2ccccc2)c(=O)[nH]1
[1]
  inhibition: 1.96% (inactive)

## c1ccc(CSc2nnc(-c3ccco3)c(-c3ccco3)n2)cc1
[1]
  inhibition: 13.1% (inactive)

## O=C(Cn1cnc([N+](=O)[O-])n1)NCCc1ccccc1
[1]
  inhibition: -2.73% (inactive)

## CC(=O)Oc1ccccc1C(=O)Nc1ncc([N+](=O)[O-])s1
[1]
  inhibition: 31.3% (active)

## O=C(CCc1ccccc1)Nc1ncc([N+](=O)[O-])s1
[1]
  inhibition: 14.4% (inactive)

## O=C(Cc1c(F)cccc1Cl)Nc1ncc([N+](=O)[O-])s1
[1]
  inhibition: 25.4% (inactive)

## Cc1ccc(-c2csc(NC(=O)c3cccs3)n2)cc1
[1]
  inhibition: 103% (active)

## Cc1nc(-c2ccc(NC(=O)c3cccs3)cc2)cs1
[1]
  inhibition: -9.57% (inactive)

## Cc1ccc(-c2csc(NNC(=O)c3ccccc3)n2)cc1
[1]
  inhibition: -29.2% (inactive)

## COc1ccc(OC)c(-c2c(=O)n(OCc3ccccc3Br)c3ccccc3[n+]2[O-])c1
[1]
  inhibition: 6.28% (inactive)

## O=C(COC(=O)c1ccccc1)Nc1ccccc1Sc1ccccc1
[1]
  inhibition: -1.75% (inactive)

## O=c1[nH]c(CN2CCN(S(=O)(=O)c3ccc4c(c3)OCCO4)CC2)nc2sc3c(c12)CCCC3
[1]
  inhibition: 11.3% (inactive)

## CCCCOc1ccc(NC(=O)[C@@H]2CCCN2C(=O)C2CCN(S(=O)(=O)c3ccc(C)cc3)CC2)cc1
[1]
  inhibition: -16.3% (inactive)

## Cc1cc(C)c(C#N)c(N2CCC(C(N)=O)CC2)n1
[1]
  inhibition: 2.87% (inactive)

## CC(NC(=O)C(=O)NN=C1CCC(C(C)(C)C)CC1)c1ccccc1 (stereo unspecified)
[1]
  inhibition: 1.88% (inactive)

## Cc1sc2nc(CC(N)=O)[nH]c(=O)c2c1-c1ccccc1
[1]
  inhibition: 3.01% (inactive)

## Cc1ccsc1C1C(C#N)=C(N)OC2=C1C(=O)CC(C)C2 (stereo unspecified)
[1]
  inhibition: -1.92% (inactive)

## C=CCN1C(=O)C(O)(CC(=O)c2ccccn2)c2ccccc21 (stereo unspecified)
[1]
  inhibition: -2.77% (inactive)

## Cc1ccc(NC(=O)N2CCC(c3nc4c(nnn4Cc4c(F)cccc4Cl)c(=O)[nH]3)CC2)cc1
[1]
  inhibition: -3.45% (inactive)

## Cc1ccc(C)c(Cn2nnc3c(=O)[nH]c(C(=O)Nc4ccc(F)cc4)nc32)c1
[1]
  inhibition: 39.7% (active)

## O=C(Nc1ccc(F)cc1)N1CCCC(c2nc3c(nnn3Cc3ccccc3Cl)c(=O)[nH]2)C1 (stereo unspecified)
[1]
  inhibition: 12.4% (inactive)

## CSCCNCc1cn(-c2ccc(F)cc2F)nc1-c1ccccc1C
[1]
  inhibition: -1.44% (inactive)

## CCOC(=O)Cc1ncccc1C(=O)Nc1ccc(OC(F)(F)F)cc1
[1]
  inhibition: 4.21% (inactive)

## Cc1nn(Cc2ccc(Cl)cc2)c(Cl)c1/C=N/NC(=O)CNc1ccccc1F
[1]
  inhibition: -16.6% (inactive)

## CC(=O)Nc1ccc(NC(=S)NC(=O)c2ccc([N+](=O)[O-])c(C)c2)cc1
[1]
  inhibition: -7.89% (inactive)

## O=C(O)c1ccc2c(c1)C(=O)N(NC(=O)c1ccc(O)cc1)C2=O
[1]
  inhibition: -2.03% (inactive)

## O=C(C1CC1)N1CCN=C1SCc1ccc(Cl)cc1
[1]
  inhibition: 55.7% (active)

## O=C(c1ccco1)N1CCN=C1SCc1cccc(Cl)c1
[2]
  inhibition: 5.96% (inactive)
[3]
  inhibition: 0.055%

## CCC(=O)N1CCN=C1SCc1ccc(F)cc1
[1]
  inhibition: -3.24% (inactive)

## C/C(=N\NC(=O)CCn1nc(C)cc1C)C(C)(C)C
[1]
  inhibition: -5.42% (inactive)

## CCCN(C(=O)CSc1nnnn1C)c1c(N)n(Cc2ccccc2)c(=O)[nH]c1=O
[1]
  inhibition: 21.9% (inactive)

## COc1ccc(C2=CC(c3cccc(OC)c3)n3nnnc3N2)cc1 (stereo unspecified)
[1]
  inhibition: 11.1% (inactive)

## Brc1ccc(C2=CC(c3ccco3)n3ncnc3N2)cc1 (stereo unspecified)
[1]
  inhibition: 12.4% (inactive)

## COc1ccc(C2C=C(c3ccc(Br)cc3)Nc3nc(NS(C)(=O)=O)nn32)cc1 (stereo unspecified)
[1]
  inhibition: 61.9% (active)

## CC1(C)CC(=O)CC2(C1)NCC(c1ccccc1Cl)c1c2[nH]c2ccccc12 (stereo unspecified)
[1]
  inhibition: -27.8% (inactive)

## COc1cccc(NC(=O)Nc2nnc(N3CCCCC3C)s2)c1 (stereo unspecified)
[2]
  inhibition: 37.5% (active)
[3]
  inhibition: 24.8%

## CCOC(=O)c1csc(NC(=O)Nc2cccc(OC)c2)n1
[1]
  inhibition: 6.16% (inactive)

## COc1cccc(Nc2nnc(SCC(=O)N3CC(C)OC(C)C3)s2)c1 (stereo unspecified)
[1]
  inhibition: 2.66% (inactive)

## NC(N)=Nc1nc2ccc(Br)cc2c(=O)[nH]1
[1]
  inhibition: -2.82% (inactive)

## CCOc1ccc(C(=O)Nc2cccc(SC)c2)cc1
[1]
  inhibition: 4.43% (inactive)

## Cc1ccc(C2=C/C(=C\c3cccnc3)C(=O)O2)cc1
[1]
  inhibition: -1.53% (inactive)

## O=C(Nc1ccc2c(c1)CCC2)c1cccc(S(=O)(=O)Nc2ccccc2Cl)c1
[1]
  inhibition: -3.02% (inactive)

## C=CCn1c(SCC(=O)NCc2ccccc2)nnc1-c1cc(Br)ccc1O
[1]
  inhibition: 8.76% (inactive)

## C=CCn1c(SCC(=O)Nc2nc3ccccc3s2)nnc1-c1ccccc1O
[1]
  inhibition: 47.3% (active)

## Cn1nnnc1SCC(=O)Nc1nc2ccccc2s1
[1]
  inhibition: 0.23% (inactive)

## CCOC(=O)CN/C=C(\C#N)c1ccc(F)cc1
[1]
  inhibition: -0.71% (inactive)

## CCOc1cc(/C=C(/C#N)c2ccc(Cl)cc2)cc(Cl)c1OCC(=O)O
[1]
  inhibition: 51.7% (active)

## CCOc1c(Cl)cc(/C=N/O)cc1OC
[1]
  inhibition: 11% (inactive)

## O=c1oc(/C=C/c2ccccc2)nc2ccccc12
[1]
  inhibition: 44.9% (active)

## CCn1c(/C=C/c2ccc([N+](=O)[O-])o2)nc2ccccc2c1=O
[1]
  inhibition: -31.9% (inactive)

## S=c1[nH]nc(/C=C/c2ccccc2)o1
[1]
  inhibition: -0.67% (inactive)

## CC(C)(C)NC(=O)c1cccc(NC(=O)Cc2ccc(Br)cc2)c1
[1]
  inhibition: 17.2% (inactive)

## Cc1ccccc1NC(=S)N(CCCN1CCOCC1)Cc1cccs1
[1]
  inhibition: 7.45% (inactive)

## CCCc1cc(=O)[nH]c(SCC(=O)OCc2ccccc2)n1
[1]
  inhibition: 0.37% (inactive)

## CCCc1cc(=O)[nH]c(SCc2cc(=O)oc3c(C)c(C)ccc23)n1
[1]
  inhibition: 5.14% (inactive)

## CCCc1cc(=O)[nH]c(SCc2ccc(C#N)cc2)n1
[1]
  inhibition: 42% (active)

## CN1CCN(S(=O)(=O)c2cccc(C(=O)O)c2)CC1
[1]
  inhibition: -0.22% (inactive)

## CC(=O)n1cc([C@@H]2C=C(C(=O)N3CCN(Cc4ccc5c(c4)OCO5)CC3)O[C@H](OCc3ccc(CO)cc3)C2)c2ccccc21
[1]
  inhibition: -8.36% (inactive)

## COc1ccc(C)cc1NC(=O)c1ccc(-c2ccc(C(C)=O)cc2)o1
[1]
  inhibition: -5.64% (inactive)

## Cc1nnc(SCC(=O)NCc2ccccc2)s1
[2]
  inhibition: -3.33% (inactive)
[3]
  inhibition: 3.33%

## Cc1cccc(CSc2nnc(NC(=O)CSc3nnc(C)s3)s2)c1
[1]
  inhibition: 31.4% (active)

## Cc1cccc(NC(=O)CSc2nnc(NC(=O)CN3CCOCC3)s2)c1
[1]
  inhibition: 4.51% (inactive)
